Laboratory results from PubChem BioAssay AID652104 (National Center for Advancing Translational Sciences (NCATS), 2013).
The campaign covered roughly 410,000 compounds. About 7,200 (1.8%) were called active. Roughly 7% stayed inconclusive and do not appear here. The sample holds actives, similar compounds and a random draw of the others, so the mix is not that of the screen. A number with no mark means an inactive call. The call rests on the fitted dose curve; in most records, active means well fitted activation curve with a large enough effect; inconclusive means small, poorly fitted or top-dose-only effect, or another doubt; inactive means no such curve, though single readings can be large or run the other way.

Test: qHTS of TDP-43 Inhibitors; further: nearly all actives have a fitted effect of over 50% in size; on growth rescue (activation): % of control where 0% means no effect
Details: TDP-43 expressing yeast growth rescue, BacTiter-Glo, 24 h; series mostly up to 46.1 µM; growth rescue (activation): at the top concentration
Outline: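 Luminescence from BacTiter-Glo reports growth of TDP-43-expressing yeast after 24 hr at 30 deg C with compound. Cells were raffinose-pregrown to mid-log, then seeded in galactose medium at OD600=0.02.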
Potency means the concentration at half of the fitted maximal effect.

Structure (SMILES) | growth rescue (activation) | Potency
COC(=O)c1cc2c(N)c(C(=O)c3ccc(Cl)cc3)sc2nc1C(OC)OC | 11.8% | 
CC(C)c1cccc(-c2csc(C(O)c3ccccc3)n2)c1 (stereo not drawn) |  | 17.8 µM (active)
O=C(Nc1ccccc1N1CCCCC1)c1cccc(F)c1 |  | 12.6 µM (active)
COc1cccc(CNC(=O)C2CCN(S(=O)(=O)c3ccc4c(ccn4C)c3)CC2)c1 | 25.2% | 
O=C(Cc1ccc(Cl)cc1)NCC(c1cccs1)S(=O)(=O)c1ccc(Cl)cc1 (stereo not drawn) | 0.548% [at 9.22 µM] | 
COc1ccc(Cl)cc1C(=O)OCC(=O)NCc1cccs1 | -0.926% | 
Cc1ccccc1NC(=O)Cn1cc(C(=O)c2cccs2)c2ccccc21 | 11.7% | 
COc1ccc(OC)c(CNC(=O)Cn2nc(C)c3c(C)n(-c4ccccc4)nc3c2=O)c1 | 5.84% | 
CCCCn1cc(S(=O)(=O)c2ccc(OCC)cc2)c(=O)c2cc(OC)c(OC)cc21 | 19.6% | 
S=c1[nH]nc2c3c4c(sc3ncn12)CCCC4 |  | 4.47 µM (active)
CCC1CCCCN1C(=S)NC(=O)c1ccco1 (stereo not drawn) | 11.5% | 
COc1cc(Nc2nc(-c3ccc(OC)c(OC)c3)nc3ccccc23)cc(OC)c1 | 18.5% | 
CCC1CCCCN1Cc1c(O)ccc2c(=O)c(Oc3ccccc3Cl)c(C(F)(F)F)oc12 (stereo not drawn) | 19.5% | 
CCN(CCn1cccn1)Cc1cn[nH]c1-c1ccc(OC)cc1F | 3.87% | 
COc1cc(C(=O)NCCS(=O)(=O)N2CCN(c3ccccc3)CC2)cc(OC)c1OC | 22.3% | 
Cc1cccc(Nc2nc(-c3ccccc3)cs2)n1 |  | 14.1 µM (active)
CCOc1ccc(N(Cc2ccccc2)C(=O)c2nc(S(C)(=O)=O)ncc2Cl)cc1 |  | 17.8 µM (active)
Cc1ccc(S(=O)(=O)n2nc(-c3ccc(Cl)cc3)nc2NCc2ccccc2)cc1 | -3.27% | 
CCOc1ccc(N2CC(C)Cn3c2nc2c3c(=O)n(Cc3c(F)cccc3Cl)c(=O)n2C)cc1 (stereo not drawn) | 15.8% | 
COc1ccc(Cn2c(C(=O)O)c(CNCc3cccc(OC)c3)c3ccc(C)cc32)cc1 | 5.91% | 
Cc1ccc(COc2ccc(C(=O)NN)cc2)cc1 |  | 15.8 µM (active)

Structure (SMILES) | growth rescue (activation) | Potency
Cn1c(=O)c(C(=O)Nc2ncccn2)c(O)c2ccccc21 | -9.83% | 
COc1ccc(OC)c(C(=O)c2ccc(Cl)cc2)c1 |  | 12.6 µM (active)
CCc1ccc(Nc2n[n+](-c3ccccc3)c(-c3cccc(Cl)c3Cl)s2)cc1 |  | 35.5 µM (active)
CN(Cc1ccccc1)C(=O)c1cn(C)c2ccc(S(=O)(=O)N(C)C3CCCCC3)cc2c1=O | 1.58% | 
O=C(C(=O)N1CCC(c2ccccc2)CC1)c1ccccc1 |  | 12.6 µM (active)
Cc1ccc(-c2cc(C(=O)Oc3ccccc3Cl)no2)cc1C | 10.3% | 
O=C(CCn1c(=O)c2sccc2n(Cc2ccc(F)cc2)c1=O)NCc1ccc2c(c1)OCO2 | 13.5% | 
O=C(NCc1ccc2c(c1)CCN2C(=O)c1ccccc1)c1ccccc1 | 24.4% | 
COc1cc(NC(=O)c2cc(-c3ccc(F)cc3OC(C)C)n[nH]2)cc(OC)c1OC |  | 28.2 µM (active)
CCc1ccccc1NC(=O)N1CCN(C(=O)c2nsc3ccccc23)CC1 | 20.8% | 
COc1ccc(NC(=O)CCCN2C(=O)CCn3nc(-c4cn(C)c5ccccc45)cc32)cc1OC | 14.9% | 
COc1ccccc1OCCCn1c(-c2ccc(Cl)cc2)nc2ccccc2c1=O | -6.55% | 
O=C(Nc1cccc(-c2nc3ccccc3o2)c1)c1cccc(Br)c1 | -0.934% | 
COc1ccc(OC)c(CNC(=O)c2c3c(nc4ccccc24)C(=O)N(C2CCCCC2)C3)c1 | 2.95% | 
COc1ccc(CNC(=O)c2ccc3oc(C(C)C)nc3c2)cc1 | 0% | 
CCOC(=O)c1ccc[n+](CC(=O)Nc2ccccc2OC(F)F)c1 | 1.27% [at 0.397 µM] | 
Cn1c(=O)c2[nH]c(NCC3CCCO3)nc2n(-c2ccccc2)c1=O (stereo not drawn) | 0.787% | 
Cc1ccccc1NC(=O)c1c(NC(=O)c2ccccc2F)sc2c1CCC(C)C2 (stereo not drawn) | 18.8% | 
Cc1cccc(NS(=O)(=O)c2ccc([N+](=O)[O-])cc2)n1 | -5.16% | 
Cc1cccc(CCNS(=O)(=O)c2ccc(S(=O)(=O)NC3CCCC3)cc2)c1 | -9.75% | 
CC1(C(=O)NCc2ccco2)Cc2c(-c3ccc4c(c3)OCO4)ccnc2O1 (stereo not drawn) | 23.5% | 

Structure (SMILES) | growth rescue (activation) | Potency
Cc1ccccc1-c1csc(C(O)c2cccc(Cl)c2)n1 (stereo not drawn) | 8.26% | 
O=C1c2ccccc2S(=O)(=O)N1Cc1c(F)cccc1Cl | -8.24% | 
O=C(O)Cn1c(Cc2ccccc2)nc2ccccc21 | 3.72% | 
CCN(CCCNC(=O)c1c(C)oc2ncn(CC(C)C)c(=O)c12)Cc1ccccc1 | 13.1% | 
CCOC(=O)C1C(=O)C=C(c2ccc(OC)cc2)CC1c1ccco1 (stereo not drawn) |  | 11.2 µM (active)
CCOc1cccc(CC(=O)N2CCc3c([nH]c4ccccc34)C2c2ccc(OC)cc2)c1OCC (stereo not drawn) | -0.232% | 
O=C1OCC2=C1C(c1ccc(Cl)cc1)c1cc3c(cc1O2)OCO3 (stereo not drawn) | -12.4% | 
COc1cc(OC)cc(-c2nc3nc(C)c(CCC(=O)Nc4ccccc4)c(C)n3n2)c1 | 1.76% | 
COc1ccc(CCNC(=O)C(=O)NCC(c2ccco2)S(=O)(=O)c2cccs2)cc1OC (stereo not drawn) | 21.8% | 
Cc1cccc(C(=O)N2c3nc(-c4ccco4)nn3C3(CCCCC3)[C@@H]3CCCC[C@@H]32)c1 | 14.2% | 
COc1ccc(-n2c(C)csc2=S)cc1 | 14.9% | 
CCN1CCN(Cc2c(O)ccc3oc(C)c(C(=O)Nc4ccc(C)cc4C)c23)CC1 | 9.49% | 
COc1cccc(Cn2c(CNS(=O)(=O)c3ccc(Cl)s3)nc3cccnc32)c1 | 18.7% | 
CCCCCn1c(=O)c(C(=O)OCC)c(Cl)c2ccccc21 | -8.57% | 
Clc1ccc(Nc2nc(-c3cccs3)cs2)nc1 |  | 8.91 µM (active)
Cc1ccc(-c2nc(COC(=O)c3c(C)noc3C)cs2)cc1 | 1.65% | 
CCOC(=O)c1ccc(N2C(=O)CC(Sc3nc(O)c(CC)c(=O)[nH]3)C2=O)cc1 (stereo not drawn) | 8.69% | 
CC(c1ccco1)N(C(=O)Nc1ccccc1)C1CCCCC1 (stereo not drawn) | -8.75% | 
CCN(CC)C(=O)CSc1ncnc2c1cnn2-c1ccccc1 |  | 15.8 µM (active)
Cc1ccccc1CSCCNC(=O)C1CCN(S(=O)(=O)Cc2ccccc2)CC1 | 16.1% | 
Cc1cccc(-c2nc(SCc3ccc(Br)cc3)n3[nH]c(=O)cc3n2)c1 | 8.73% | 
